Results filed as inconclusive are left out. Active and inactive are the calls of the source. Calls follow the shape of the dose curve; as a rule, active = well fitted curve in the direction sought with a large enough effect; inconclusive = small, poorly fitted or top-dose-only effect, or another doubt; inactive = no such curve, though single readings can be large; an effect the other way counts as inactive or inconclusive.
Legend:
[1] = qHTS of pediatric cancer cell lines to identify multiple opportunities for drug repurposing: Primary screen for NB-EBc1 cells (AID 1347095)
Summary of the method: (§1)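 Quantitative HTS format: each compound titrated (MIPE 11 points from 0.78 nM, NPC 8 points from 0.59 nM) onto cells plated 5 hours earlier. After 48 h at 37 degrees C, CellTiter-Glo luminescence was recorded.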

[2] = qHTS of pediatric cancer cell lines to identify multiple opportunities for drug repurposing: Primary screen for U-2 OS cells (AID 1347096); also: nearly all actives have a fitted effect of over 50% in size
Summary of the method: (§2)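 Cells (500-1,000/well) in growth media were settled 5 h at 37 degrees C, then given compounds for 48 h. Viability was read as CellTiter-Glo luminescence. Primary runs used MIPE at 11 points (0.78 nM-46 µM) and NPC at 8 points (0.59 nM-46 µM); follow-ups used 11 points.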

[3] = qHTS of pediatric cancer cell lines to identify multiple opportunities for drug repurposing: Primary screen for Saos-2 cells (AID 1347097); also: nearly all actives have a fitted effect of over 40% in size
Summary of the method: as §1

[4] = qHTS of pediatric cancer cell lines to identify multiple opportunities for drug repurposing: Primary screen for SK-N-SH cells (AID 1347098);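 also: DMSO served as neutral control and bortezomib at 2.3 µM as positive control; nearly all actives have a fitted effect of over 65% in size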
Summary of the method: (§3)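 Cells (500-1,000/well) rested 5 h, then received compounds for 48 h; metabolically active cells were measured by CellTiter-Glo luminescence. Final concentrations spanned up to 46 µM (MIPE, 11-point) or 0.59 nM-46 µM (NPC, 8-point) in primary screens, 11-point in follow-ups.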

[5] = qHTS of pediatric cancer cell lines to identify multiple opportunities for drug repurposing: Primary screen for NB1643 cells (AID 1347099); also: nearly all actives have a fitted effect of over 50% in size
Summary of the method: as §1

[6] = qHTS of pediatric cancer cell lines to identify multiple opportunities for drug repurposing: Primary screen for LAN-5 cells (AID 1347100)
Summary of the method: as §2

[7] = qHTS of pediatric cancer cell lines to identify multiple opportunities for drug repurposing: Primary screen for BT-12 cells (AID 1347101); also: nearly all actives have a fitted effect of over 25% in size
Summary of the method: as §3

[8] = qHTS of pediatric cancer cell lines to identify multiple opportunities for drug repurposing: Primary screen for Rh18 cells (AID 1347102); also: nearly all actives have a fitted effect of over 65% in size
Summary of the method: as §2

[9] = qHTS of pediatric cancer cell lines to identify multiple opportunities for drug repurposing: Primary screen for OHS-50 cells (AID 1347103); also: nearly all actives have a fitted effect of over 40% in size
Summary of the method: as §3

[10] = qHTS of pediatric cancer cell lines to identify multiple opportunities for drug repurposing: Primary screen for control Hh wild type fibroblast cells (AID 1347106);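 also: series mostly up to about 46 µM; a drop in luminescence marks cytotoxicity and a rise apparent proliferation; nearly all actives have a fitted effect of over 55% in size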
Summary of the method: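 Viability after 48 h compound treatment at 37C, 500-1,000 cells/well, read as ATP luminescence with CellTiter-Glo. Primary screens used 11-point (MIPE, 0.78 nM-46 µM) or 8-point (NPC, 0.59 nM-46 µM) final concentrations; follow-up screens used 11-point dilutions.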

[11] = qHTS of pediatric cancer cell lines to identify multiple opportunities for drug repurposing: Primary screen for Rh30 cells (AID 1347107); also: series mostly up to about 46 µM; nearly all actives have a fitted effect of over 75% in size
Summary of the method: as §2

[12] = qHTS of pediatric cancer cell lines to identify multiple opportunities for drug repurposing: Primary screen for Rh41 cells (AID 1347108);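 also: series mostly up to about 46 µM; luminescence drop marks cytotoxic hits; nearly all actives have a fitted effect of over 70% in size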
Summary of the method: as §1

[13] = qHTS of pediatric cancer cell lines to identify multiple opportunities for drug repurposing: Primary screen for RD cells (AID 1347104); also: nearly all actives have a fitted effect of over 55% in size
Summary of the method: as §1

[14] = qHTS of pediatric cancer cell lines to identify multiple opportunities for drug repurposing: Primary screen for MG 63 (6-TG R) cells (AID 1347105); also: nearly all actives have a fitted effect of over 50% in size
Summary of the method: as §1

[15] = qHTS of pediatric cancer cell lines to identify multiple opportunities for drug repurposing: Confirmatory screen for NB1643 cells (AID 1347109); also: nearly all actives have a fitted effect of over 45% in size
Summary of the method: as §2

[16] = qHTS of pediatric cancer cell lines to identify multiple opportunities for drug repurposing: Confirmatory screen for A673 cells (AID 1347110);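 also: cells exposed to compound for 48 h before the viability read; nearly all actives have a fitted effect of over 65% in size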
Summary of the method: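 A673 cells seeded at 500-1,000 cells/well, rested 5 h, then dosed; primary MIPE 11-point (0.78 nM to 46 µM), NPC (0.59 nM to 46 µM); confirmatory 11-point. CellTiter-Glo luminescence after 48 h.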

[17] = qHTS of pediatric cancer cell lines to identify multiple opportunities for drug repurposing: Confirmatory screen for SK-N-MC cells (AID 1347111);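 also: potency is read from the fitted curve at half-maximal effect; cells exposed to compound for 48 h before the readout; nearly all actives have a fitted effect of over 70% in size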
Summary of the method: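 Metabolically active cells were quantified by ATP-dependent luminescence (CellTiter-Glo, 15 min at room temperature) following 48 h treatment. Cells had been plated at 500-1,000 per well and settled for 5 h beforehand.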

[18] = qHTS of pediatric cancer cell lines to identify multiple opportunities for drug repurposing: Confirmatory screen for BT-12 cells (AID 1347112); also: nearly all actives have a fitted effect of over 55% in size
Summary of the method: as §2

[19] = qHTS of pediatric cancer cell lines to identify multiple opportunities for drug repurposing: Confirmatory screen for LAN-5 cells (AID 1347113); also: nearly all actives have a fitted effect of over 65% in size
Summary of the method: as §2

Measured: Potency

CC(C)=CCC/C(C)=C/CC/C(C)=C/CCC(=O)OC/C=C(\C)CCC=C(C)C
not listed: [13] | [14] | [15] | [16] | [17] | [18] | [19]
inactive: all other assays above

Cn1cc(S(C)=O)c(=O)c2ccc(F)cc21 (configuration not stated)
not listed: [11] | [15] | [16] | [17] | [18] | [19]
inactive: all other assays above

O=P(O)(O)OCC(O)CO (configuration not stated)
not listed: [10] | [13] | [15] | [16] | [17] | [18] | [19]
inactive: all other assays above

Nc1c[n+](N2CCOCC2)no1
not listed: [14] | [15] | [16] | [17] | [18] | [19]
inactive: all other assays above

Cc1cccc(C)c1NC(=O)c1cc(S(N)(=O)=O)c(Cl)cc1O
not listed: [10] | [15] | [16] | [17] | [18] | [19]
inactive: all other assays above

CC(C)C(C)(C)C(C)(C)C(C)(C)S
not listed: [10] | [15] | [16] | [17] | [18] | [19]
inactive: all other assays above

CCOC(=O)C(O)c1ccccc1 (configuration not stated)
not listed: [10] | [15] | [16] | [17] | [18] | [19]
inactive: all other assays above

O=C1CCCc2c(O)cccc21
not listed: [13] | [14] | [15] | [16] | [17] | [18] | [19]
inactive: all other assays above

Cc1ccc(-c2ccccc2C#N)cc1
not listed: [10] | [11] | [13] | [15] | [16] | [17] | [18] | [19]
inactive: all other assays above

O=C(O)c1ccccc1S
not listed: [11] | [14] | [15] | [16] | [17] | [18] | [19]
inactive: all other assays above

O=C(c1ccccc1)c1ccccc1
not listed: [10] | [12] | [13] | [15] | [16] | [17] | [18] | [19]
inactive: all other assays above

Cc1ncc([N+](=O)[O-])n1C
not listed: [13] | [15] | [16] | [17] | [18] | [19]
inactive: all other assays above

CC1(C)OC(=O)Nc2ccc(Br)cc21
not listed: [14] | [15] | [16] | [17] | [18] | [19]
inactive: all other assays above

O=C1Cc2cc(Cl)ccc2N1
not listed: [14] | [15] | [16] | [17] | [18] | [19]
inactive: all other assays above

CCCC(=O)O[C@]1(C(=O)COC(=O)CC)CC[C@H]2[C@@H]3CCC4=CC(=O)CC[C@]4(C)[C@H]3[C@@H](O)C[C@@]21C
active: [17] 6.57 µM
not listed: [10]
inactive: all other assays above

O=C(C1CCCCC1)N1CC(=O)N2CCCc3ccccc3C2C1 (configuration not stated)
not listed: [10] | [14] | [15] | [16] | [17] | [18] | [19]
inactive: all other assays above

O=C(CCCl)NCCc1ccccc1
not listed: [14] | [15] | [16] | [17] | [18] | [19]
inactive: all other assays above

C[C@@H]1C[C@H]2[C@@H]3CCC4=CC(=O)C=C[C@]4(C)[C@@]3(F)[C@@H](O)C[C@]2(C)[C@@]1(O)C(=O)COC(=O)c1ccncc1
not listed: [10] | [13] | [15] | [16] | [17] | [18] | [19]
inactive: all other assays above

CC(C)NC(=O)c1ccc(C=O)cc1
not listed: [14] | [15] | [16] | [17] | [18] | [19]
inactive: all other assays above
